Among the data in PubChem BioAssay AID2061305 (National Center for Advancing Translational Sciences (NCATS), 2025) are Potency values, retold here.

The structures appear in SMILES notation. Records with an inconclusive call do not appear. Calls of active or inactive are those of the source. Calls come from the whole dose curve; as a rule, active = well fitted inhibition curve with a large enough effect; inconclusive = small, poorly fitted or top-dose-only effect; inactive = flat fitted curve, though single readings scatter. Where a SMILES comes first, the peptide text is derived from it. [ ]: non-standard residue; d: D form. The star is where a group is joined. Dolaproine = CO[C@@H]([C@@H]1CCCN1)[C@@H](C)C(=O)O; Dil = CC[C@H](C)[C@H](NC)[C@@H](CC(=O)O)OC; NMe2Val = CC(C)[C@@H](C(=O)*)N(C)C; X1 = C[C@@H](N*)[C@@H](O)c1ccccc1; NMeV = CN[C@H](C(=O)O)C(C)C

A short description of the assay: Identification of antibody-drug conjugate (ADC) payloads which are substrates of ATP-binding cassette drug efflux transporters: ABCB1-HeLa-KB-3-1 cell line. The conditions noted are these: KB-3-1 (HeLa derivative) viability, CellTiter-Glo, 48 h. From the text:
Antibody-drug conjugates (ADCs) feature an antibody recognizing a specific protein joined to a potent toxic payload. Numerous antibody-drug conjugates have received FDA approval; however, clinical resistance arises. Resistance mechanisms include decreased expression or mutation of the antibody target, impaired payload release, or increased expression of ATP-binding cassette (ABC) efflux transporters associated with multidrug resistance. We therefore sought to characterize the interaction of ABC multidrug transporters with ADC payloads. We performed a high-throughput screen with 27 common ADC payloads using cells lines expressing ABC transporters P-glycoprotein (P-gp, encoded by ABCB1) or ABCG2 (encoded by ABCG2). Confirmatory assays were also performed using cells transfected to express P-gp, ABCG2, or MRP1 (encoded by ABCC1). Several commonly used ADC payloads were substrates of P-gp, including calicheamicin gamma1, monomethyl auristatin E, DM1, and DM4. All the pyrrolobenzodiazepines tested - SJG136, SGD-1882, SG2057, and SG3199 - were substrates of P-gp, ABCG2, and MRP1. […] These findings highlight the risk of transporter-mediated resistance with certain ADC payloads and underscore the importance of selecting payloads that evade ABC transporter recognition in future ADC development.
HEK-293 cells were transfected with empty vector (pcDNA) or vector containing the human ABCB1 (MDR-19), ABCG2 (R-5), or ABCC1 gene (MRP1) and were maintained in EMEM with 2 mg/mL G418 added to maintain transporter expression. The HeLa derivative KB-3-1 and the P-gp overexpressing KB-8-5-11 subline were maintained in DMEM; KB-8-5-11 additionally received 100 ng/mL colchicine. H460 parental cells were obtained from the Division of Cancer Treatment and Diagnosis Tumor Repository, National Cancer Institute at Frederick, MD and were cultured in RPMI. The ABCG2 expressing subline H460 MX20 was generated by selecting H460 cells in 20 nM mitoxantrone. Media in all cases was supplemented with 10% FBS and 1% penicillin-streptomycin. We explored 27 common ADC payloads, in two orthogonal, paired cell line sets-a drug selected and transfected set for each transporter--to identify substrates of the ABC transporters P-gp and ABCG2. Compounds were sourced from Levena Biopharma (San Diego, CA), Selleck Chem (Houston, TX), ChemieTek (Indianapolis, IN), or Microsource Discovery Systems (Gaylordsville, CT). Screening was performed as previously described. Briefly, cells were plated at a density of 500 cells/well in 1536 well plates with compounds added using a 1536-head pin tool (Kalypsys, San Diego CA). Cells were incubated with cytotoxic drugs and processed with CellTiter Glo reagent (Promega, Madison, WI) to determine viability after 48 hours. P-gp substrates were identified by comparing compound activity between paired sets of low-expressing (sensitive) and over-expressing (resistant) cell lines.
A general note: Cellular ATP, detected with luciferase, serves as a proxy for viable cell number.
Regarding `CC[C@H](C)[C@H](NC(=O)[C@H]1CCCCN1C)C(=O)N(C)[C@H](C[C@@H](OC(C)=O)c1nc(C(=O)O)cs1)C(C)C`, the Potency is 472 nM (active).

Regarding `CC[C@H](C)[C@@H]1NC(=O)CNC(=O)[C@H]2Cc3c([nH]c4cc(O)ccc34)S(=O)C[C@H](NC(=O)CNC1=O)C(=O)N[C@@H](CC(N)=O)C(=O)N1C[C@H](O)C[C@H]1C(=O)N[C@@H]([C@@H](C)[C@@H](O)CO)C(=O)N2` (stereo not given in full), the Potency was 5290 nM (active). As for `CC[C@H](C)[C@@H]([C@@H](CC(=O)N1CCC[C@H]1[C@H](OC)[C@@H](C)C(=O)N[C@H](C)[C@@H](O)c1ccccc1)OC)N(C)C(=O)[C@@H](NC(=O)[C@@H](NC)C(C)C)C(C)C` (H-[NMeV]V[Dil][Dolaproine]-X1), the figure is 0.3 nM (active); as for `COc1cccc2c1C(=O)c1c(O)c3c(c(O)c1C2=O)C[C@@](O)(C(=O)CO)CC3OC1CC(N2CCOC(OC)C2)C(O)C(C)O1` (stereo not given in full), 11.8 nM (active); as for `CC[C@H](C)[C@H](NC(=O)[C@H]1CCCCN1C)C(=O)N(C)[C@H](C[C@@H](OC(C)=O)c1nc(C(=O)N[C@@H](Cc2ccccc2)C[C@H](C)C(=O)O)cs1)C(C)C`, 0.3 nM (active).

As to `COc1cc2cc(C(=O)N3C[C@@H](CCl)c4c3cc(O)c3ccccc43)[nH]c2c(OC)c1OC`, the Potency is 1.3 nM (active). Turning to `CC[C@H](C)[C@@H]([C@@H](CC(=O)N1CCC[C@H]1[C@H](OC)[C@@H](C)C(=O)N[C@H](C)[C@@H](O)c1ccccc1)OC)N(C)C(=O)[C@@H](NC(=O)[C@H](C(C)C)N(C)C)C(C)C`, the Potency is 0.2 nM (active). As for `CC[C@@]1(O)C(=O)OCc2c1cc1n(c2=O)Cc2cc3ccccc3nc2-1`, the Potency is 334 nM (active). On to `CC[C@H](C)[C@@H]([C@@H](CC(=O)N1CCC[C@H]1[C@H](OC)[C@@H](C)C(=O)N[C@@H](Cc1ccccc1)C(=O)O)OC)N(C)C(=O)[C@@H](NC(=O)[C@H](C(C)C)N(C)C)C(C)C` (NMe2Val-V[Dil][Dolaproine]F-OH), for which the Potency is 33.4 nM (active). Take `COc1cc2cc(c1Cl)N(C)C(=O)C[C@H](OC(=O)[C@H](C)N(C)C(=O)CCC(C)(C)S)[C@]1(C)OC1[C@H](C)C1C[C@@](O)(NC(=O)O1)[C@H](OC)/C=C/C=C(\C)C2` (stereo not given in full): the Potency is 0.5 nM (active).
